Assay outcomes from PubChem BioAssay.
An excerpt weighted towards active compounds, which were near 3.5% of everything screened.
M1 antag: blocks human M1 muscarinic receptor; CHO-K1 hM1, Fluo-8 calcium fluorescence, ACh EC80 antagonist; inhibition, % at 3 µM; actives 1.3% (n = 360,000); AID 588852;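 active = percent inhibition above its own plate's cutoff, namely the mean of that plate's compound wells plus 3 SD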;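 note: peak over basal fluorescence ratio during 140 s after agonist addition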
Target sequence (P11229 whole entry, looked up): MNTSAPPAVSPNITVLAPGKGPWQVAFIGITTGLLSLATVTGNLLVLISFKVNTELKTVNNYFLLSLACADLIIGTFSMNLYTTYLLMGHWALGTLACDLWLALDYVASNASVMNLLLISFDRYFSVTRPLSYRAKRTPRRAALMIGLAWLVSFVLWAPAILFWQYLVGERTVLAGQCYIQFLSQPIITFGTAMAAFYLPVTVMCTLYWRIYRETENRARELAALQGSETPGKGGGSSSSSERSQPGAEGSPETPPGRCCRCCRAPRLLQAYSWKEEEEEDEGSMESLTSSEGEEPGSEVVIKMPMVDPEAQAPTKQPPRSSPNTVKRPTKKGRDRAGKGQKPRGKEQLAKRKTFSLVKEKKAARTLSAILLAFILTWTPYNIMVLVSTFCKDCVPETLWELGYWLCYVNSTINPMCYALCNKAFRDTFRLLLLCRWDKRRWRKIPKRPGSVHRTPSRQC
M1 PAM: human CHRM1 positive allosteric modulation. P11229. CHO-K1 hM1, Fluo-8 calcium fluorescence, ACh EC20; 0% = ACh EC20, 100% = maximal ACh. activation, % at 3 µM. actives 0.088% (n = 360,000); in the data active = activation above about 19%, passing the limit was not always enough
Myeloid diff 2: compounds promoting myeloid differentiation. ER-HoxA9 myeloid progenitors, lysozyme-GFP differentiation, flow cytometry. calls only at 10 µM. actives 1% (n = 360,000). AID 624256;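 active = normalized GFP-positive differentiation at or above the plate's own cutoff, the solvent-only control mean plus 3 SD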;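 note: cells exposed to compound for four days before flow analysis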
CHRM1 agonist: activates human CHRM1 receptor; AID 588814; actives 0.33% (n = 360,000); P11229; CHO-K1 hM1, Fluo-8 calcium fluorescence, agonist mode; 0% DMSO, 100% acetylcholine EC100; activation, % at 3 µM;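 active = activation above the run's mean compound activation plus 3 SD, cut at about 16% in these data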;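 note: peak over basal fluorescence ratio within a 140 s kinetic read after compound addition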
SKN-1 inh: inhibitors of C. elegans SKN-1; C. elegans VP596 Pgst-4::GFP/RFP ratio, acrylamide-induced, 24 h; inhibition, % at 21.8 µM; actives 0.49% (n = 360,000);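 active = interference check ratio from 0.5 to 1.5 plus GFP to RFP signal ratio inhibition reaching or exceeding a fixed threshold, cut at about 30% in these data, passing the limit was not always enough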
ATG4B inh: inhibitors of human ATG4B cysteine protease; Q9Y4P1; ATG4B cleavage of LC3-PLA2, NBD-HPC fluorescence, 1 h; inhibition, % at 8.33 µM; actives 0.51% (n = 340,000); in the data active = inhibition above about 40%
A number is an active result; i = inactive; ? = inconclusive; nt = no result given; + = active, no number.

SMILES	M1 antag	M1 PAM	Myeloid diff 2	CHRM1 agonist	SKN-1 inh	ATG4B inh
CCOC(=O)C(O)(c1ccc(NC(=O)Oc2ccccc2)cc1)C(F)(F)F (stereo not given)	i	i	i	i	i	i
CN1CCC(OC(=O)C2c3ccccc3Oc3ccccc32)CC1	99	i	i	i	i	i
O=C(C1CCN(c2nc3ccc(Br)cc3s2)CC1)N1CCC2(CC1)OCCO2	59.3	i	i	i	i	i
O=C(Nc1cccc(Cl)c1)N1C[C@H]2C[C@@H](C1)c1cccc(=O)n1C2	i	i	i	i	i	i
OC(c1ccccc1)(c1ccc(Cl)cc1)C1CN2CCC1CC2 (stereo not given)	100	i	i	i	i	i
COCCCNP1(=O)OCC(C)([N+](=O)[O-])CO1 (stereo not given)	i	i	i	i	i	i
O=C(COc1ccc(Cl)cc1)NC1CN2CCC1CC2 (stereo not given)	45	i	i	i	i	i
COc1c(C)cc(C(=O)C2CCCN(C3CCOCC3)C2)cc1C (stereo not given)	55.1	i	i	i	i	i
CCCC[N+]1(C)[C@@H]2CC(OC(=O)[C@H](CO)c3ccccc3)C[C@H]1[C@@H]1O[C@@H]12 (stereo not given in full)	98	i	i	i	i	i
C=C1N2CCC(CC2)C1(O)c1ccc(C)c(C)c1 (stereo not given)	72	i	i	i	i	i
O=C1C2CCN(CC2)C1Cc1ccc(OCc2ccccc2)cc1 (stereo not given)	i	i	i	i	i	i
COc1ccc2c3c([nH]c2c1)C(C)=NCC3	i	i	+	i	i	i
CCOC(=O)C(O)(c1ccc(NC(=S)NC(=O)c2ccc(Cl)cc2Cl)cc1)C(F)(F)F (stereo not given)	i	i	i	21	i	i
CC(=O)Nc1ccc(OC(=O)N2CCCCC2)cc1	i	i	i	i	i	i
CCn1nc(-c2cccs2)nc2c(=O)n(C)c(=O)nc1-2	i	i	?	i	i	86
CN1CCN(c2nc3ccccc3o2)CC1	i	i	i	i	i	i
COc1ccc(Cn2c(N)c(C(=O)NCc3ccco3)c3nc4ccccc4nc32)cc1	i	i	+	i	i	i
O=C(c1ccc(Cl)cc1)C1CCCN(Cc2ccc3nonc3c2)C1 (stereo not given)	43.4	i	i	i	i	i
C[N+](C)(C)CCOC(=O)CBr	i	i	i	20	i	i
CCOc1ccc2nc(N3CCC(C(=O)N4CCC5(CC4)OCCO5)CC3)sc2c1	i	i	i	i	i	i
Cc1ccc2nc(N3CCC(C(=O)N4CCC5(CC4)OCCO5)CC3)sc2c1	i	i	i	i	i	i
Nc1c(C(=O)NCc2ccco2)c2nc3ccccc3nc2n1Cc1ccc(F)cc1	i	i	+	i	i	i
CCC(C)N1CCN(C(=O)Cc2ccccc2)CC1 (stereo not given)	41	i	i	i	i	i
O=C(COc1ccccc1)N1CCN(CC2CC=CCC2)CC1 (stereo not given)	i	i	i	i	i	i
Fc1cccc(F)c1-c1nc(-c2ccc(Cl)cc2)no1	i	i	i	i	57	i
CNCC[C@@H](Oc1ccc(C(F)(F)F)cc1)c1ccccc1	nt	nt	i	nt	i	i
Cc1cccc(CN2CCCC(C(=O)c3cccc(OC(C)C)c3)C2)n1 (stereo not given)	i	i	i	i	i	i
CC1OC(C[N+](C)(C)C)CC1O (stereo not given)	88	i	i	114	i	i
N=C1c2ccccc2CN1NC(=O)c1ccc(Br)cc1	i	i	i	i	i	i
C=CP(=O)(O)c1ccccc1	i	i	i	i	i	i
